Screening data (PubChem BioAssay)
Hits are enriched below; roughly 2.1% of the tested compounds scored in any of these assays.
Abeta yeast res: restores growth of yeast expressing A-beta42 peptide; yeast expressing A-beta42, growth rescue, OD600, 48 h; response scale: 0% DMSO, 100% iron-clioquinol control; hit rate 0.063% among 410,000; Potency, µM (highest dose often 46.1 µM), usual class: activators; also: nearly all actives have a fitted effect of over 55% in size
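Growth rescue measured by 600 nm absorbance after 48 h yeast culture at 30 C with compound. Values normalized between DMSO and an equimolar ferric chloride plus clioquinol control.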
aSyn rescue: inhibitors of alpha-synuclein toxicity in yeast. Yeast expressing alpha-synuclein, growth rescue, BacTiter-Glo, 24 h. Potency, µM (doses to about 46.1 µM), actives largely listed as activators. hit rate 0.14% among 370,000. AID 652106; also: nearly all actives have a fitted effect of over 65% in size
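Readout is rescue of growth in alpha-synuclein-expressing yeast, so inhibitors of toxicity appear as activators. Growth after 24 hr at 30 deg C in galactose medium is quantified by luminescence.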
TDP43 rescue: TDP-43 toxicity inhibition in yeast | Potency, µM (series often up to 46.1 µM), actives largely listed as activators | TDP-43 expressing yeast growth rescue, BacTiter-Glo, 24 h | hit rate 1.8% among 410,000; also: nearly all actives have a fitted effect of over 50% in size
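Growth rescue of TDP-43-toxic yeast measured as ATP luminescence (BacTiter-Glo). Cells grown to mid-log in raffinose, induced in galactose at OD600=0.02, exposed to compound 24 hr at 30 deg C.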
FUS yeast rescue: rescues growth of FUS-expressing yeast. S. cerevisiae FUS-expressing, growth rescue, OD600, 24 h. Potency, µM (doses to about 76.6 µM), usual class: activators. hit rate 0.24% among 390,000. AID 1347120; also: nearly all actives have a fitted effect of over 55% in size
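Galactose (2%) drives FUS expression in yeast precultured in raffinose; seeding density OD 0.005. Test compounds incubated 24hr at 30C and 99% humidity before absorbance at 600 nm was measured.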
A number is an active result; ! = not active in a repeat; [ ] = another dose, or the depositor's remark. Calls follow the shape of the dose curve; as a rule, active = well fitted curve in the direction sought with a large enough effect; inconclusive = small, poorly fitted or top-dose-only effect, or another doubt; inactive = no such curve, though single readings can be large; an effect the other way counts as inactive or inconclusive.

For Nc1cccc(Oc2c(F)c(F)c(Oc3cccc(N)c3)c(F)c2F)c1 the results were Abeta yeast res inactive, aSyn rescue inactive, TDP43 rescue 5.6µM and FUS yeast rescue inactive.
Cc1ccccc1OCC(=O)NNC(=S)NC(=O)c1ccco1 was read as Abeta yeast res inconclusive, aSyn rescue inconclusive, TDP43 rescue 7.1µM and FUS yeast rescue inactive.
`Cc1noc(/C=C/c2nn(C)cc2Cl)c1[N+](=O)[O-]` gave Abeta yeast res inactive, aSyn rescue inactive, TDP43 rescue 13µM and FUS yeast rescue inactive.
For CCCCCOC(=O)c1c(N)n(CCOC)c2nc3ccccc3nc12 the results were Abeta yeast res inactive, aSyn rescue inactive, TDP43 rescue 18µM and FUS yeast rescue inactive.
`COC(=O)c1scc(-c2ccc(C)cc2)c1S(=O)(=O)Nc1cc(OC)c(OC)c(OC)c1` gave Abeta yeast res inactive, TDP43 rescue inactive and FUS yeast rescue inactive.
Cn1cnc([N+](=O)[O-])c1S(=O)(=O)Oc1ccc(Cl)cc1 was read as Abeta yeast res inactive, aSyn rescue inactive, TDP43 rescue 3.2µM and FUS yeast rescue inactive.
Cc1cccc(C(=O)OCc2cc(=O)n3ccsc3n2)c1 was read as Abeta yeast res inactive, TDP43 rescue 18µM and FUS yeast rescue inactive.
Screening Cc1ccc(OCC(=O)NCCCNC(=O)c2cnccn2)cc1C returned Abeta yeast res inactive, aSyn rescue inactive, TDP43 rescue inactive and FUS yeast rescue inactive.
CN1[C@@H](Cc2ccccc2)COc2cccc(F)c2S1(=O)=O was read as FUS yeast rescue inactive.
For Cc1ccc(C)c(S(=O)(=O)N(C(=O)c2ccncc2)c2ccc(OC(=O)c3ccncc3)cc2)c1 the results were Abeta yeast res inactive, aSyn rescue inconclusive, TDP43 rescue inactive and FUS yeast rescue inactive.
CCCC[C@@H]1CNC(=O)C(=O)N1CCCC was read as Abeta yeast res inactive, aSyn rescue inactive, TDP43 rescue inactive and FUS yeast rescue inactive.
Cc1ccc(CN(C)C(=O)COC(=O)CSc2cc(C)c3ccccc3n2)cc1 was read as Abeta yeast res inactive, aSyn rescue inactive, TDP43 rescue inactive and FUS yeast rescue inactive.
For O=C(c1ccccc1O)N1N=C(C(F)(F)F)CC1(O)c1ccc([N+](=O)[O-])cc1 (stereo not drawn) the results were Abeta yeast res inactive, aSyn rescue inactive, TDP43 rescue inactive and FUS yeast rescue inactive.
CCc1ccc(NC(=O)CCCn2nc(CC)n3c(cc4occc43)c2=O)cc1 was read as Abeta yeast res inactive, aSyn rescue inactive, TDP43 rescue inactive and FUS yeast rescue inactive.
c1ccc(-c2nnc3sc(-c4csc5c4CCCC5)nn23)cc1 was read as Abeta yeast res inactive, aSyn rescue inactive and TDP43 rescue 20µM.
Screening CN(Cc1ccccc1F)C(=O)C1CCC(CNS(=O)(=O)c2cccc3cccnc23)CC1 (stereo not drawn) returned FUS yeast rescue inactive.
For Cc1ccccc1C(=O)Nc1cccc(C(=O)OCc2cc(=O)n3ccsc3n2)c1 the results were Abeta yeast res inactive, TDP43 rescue inactive and FUS yeast rescue inactive.
Screening CCc1ccccc1NC(=S)NCCSc1ccc(Cl)cc1 returned Abeta yeast res inactive, aSyn rescue inactive, TDP43 rescue 13µM and FUS yeast rescue inactive.
Screening COc1ccc(-c2nc3sc(CCNC(=O)c4cc(OC)c(OC)c(OC)c4)c(C)n3n2)cc1 returned Abeta yeast res inactive, TDP43 rescue inactive and FUS yeast rescue inactive.
Screening Fc1ccc(-c2nc3ccc(Br)cn3c2Cc2cccc(Cl)c2)cc1 returned Abeta yeast res inactive, aSyn rescue inactive, TDP43 rescue 35.5µM and FUS yeast rescue inactive.
Screening CCCCNC(=O)O[C@@H]1C[C@H]2CCC(=O)N3CC[C@@H](C1)[C@@H]23 returned Abeta yeast res inactive, aSyn rescue inactive, TDP43 rescue inactive and FUS yeast rescue inactive.
CCc1c(C)nc2nncn2c1Nc1ccc(C(C)C)cc1 was read as Abeta yeast res inactive, TDP43 rescue 12.6µM and FUS yeast rescue inactive.
For Oc1ccc(N=Nc2ccccc2-c2nn[nH]n2)c(O)c1 the results were Abeta yeast res inactive, aSyn rescue inactive, TDP43 rescue inactive and FUS yeast rescue inactive.
For CCOc1ccccc1CN1CCc2nc(N3CCN(c4ccccc4F)CC3)ncc2C1 the results were Abeta yeast res inactive, TDP43 rescue inactive and FUS yeast rescue inactive.
`CN=c1sc2c(n1C)C(=O)c1ccccc1C2=O` gave Abeta yeast res inactive, aSyn rescue inactive and TDP43 rescue 11.2µM.
CCOc1ccc(CNC(=O)c2ccc(Sc3ccc(Cl)cc3)c(NC(C)=O)c2)cc1 was read as Abeta yeast res inactive, aSyn rescue inactive, TDP43 rescue 16µM! and FUS yeast rescue inconclusive.
Screening O=C(c1cnn(C(=O)c2ccco2)c1)c1cc(F)ccc1O returned Abeta yeast res inactive, aSyn rescue inactive, TDP43 rescue 28µM and FUS yeast rescue inactive.
For Cc1ccc(-n2ncc3c(NC4CCCCCC4)ncnc32)cc1Cl the results were Abeta yeast res inactive, TDP43 rescue inconclusive and FUS yeast rescue inactive.
`C=CCc1ccccc1OCC(=O)N/N=C/c1ccc(OC(C)=O)cc1OC(C)=O` gave Abeta yeast res inactive, aSyn rescue 13µM, TDP43 rescue inactive and FUS yeast rescue inactive.
For Cc1ccc(Cl)cc1N1CCN(C(=O)c2noc(C)c2[N+](=O)[O-])CC1 the results were Abeta yeast res inactive, aSyn rescue inactive, TDP43 rescue 12.6µM and FUS yeast rescue inactive.
For OC(c1ccc(F)cc1)c1nc(/C=C/c2ccccc2)cs1 (stereo not drawn) the results were Abeta yeast res inactive, aSyn rescue inactive, TDP43 rescue inconclusive and FUS yeast rescue inactive.
`CC(C)N(C(=O)[C@H]1C[C@H](CC(=O)NCC23CC4CC(CC(C4)C2)C3)C(=O)N2CCc3c([nH]c4ccc(Cl)cc34)[C@]12C)C(C)C` gave Abeta yeast res inactive, aSyn rescue inconclusive, TDP43 rescue inactive and FUS yeast rescue inactive.
`CCn1nnnc1Sc1nc(C)nc2scc(-c3ccccc3)c12` gave aSyn rescue inactive.
Screening COCCNc1nc(NCc2cccc(Cl)c2)c2cnn(C)c2n1 returned Abeta yeast res inactive, TDP43 rescue inactive and FUS yeast rescue inactive.
Screening Cc1cc(OCC(=O)NNC(=O)c2cnccn2)cc(C)c1Cl returned Abeta yeast res inconclusive, aSyn rescue 18µM, TDP43 rescue inconclusive and FUS yeast rescue inactive.
CC(C)C(C(=O)Nc1ccccc1)N1C(=O)c2ccccc2C1=O (stereo not drawn) was read as Abeta yeast res inactive, aSyn rescue inactive, TDP43 rescue 15.8µM and FUS yeast rescue inactive.
CS(=O)(=O)c1ccccc1NC(=O)COc1ccccc1C(=O)Nc1ccccc1 was read as aSyn rescue inactive.
For Cc1ccc(C)c(S(=O)(=O)N2CCC(c3nc4c(nnn4Cc4ccc5c(c4)OCCO5)c(=O)[nH]3)CC2)c1 the results were Abeta yeast res inactive, aSyn rescue inactive, TDP43 rescue inactive and FUS yeast rescue inconclusive.
